An excerpt weighted towards active compounds, which were near 6.9% of everything screened.
ASM inhibitor: blocks human secretory acid sphingomyelinase; P17405; placental ASM, HMU-PC fluorogenic substrate, 60 min; Potency, µM (top dose mostly 57.5 µM), for inactives: at the highest dose activity change, negative = inhibition, hits mostly inhibitors; 340,000 compounds, 0.006% hits; AID 504937; further: potency means the concentration at half of the fitted maximal effect
Target sequence (P17405 47-631 limits assumed): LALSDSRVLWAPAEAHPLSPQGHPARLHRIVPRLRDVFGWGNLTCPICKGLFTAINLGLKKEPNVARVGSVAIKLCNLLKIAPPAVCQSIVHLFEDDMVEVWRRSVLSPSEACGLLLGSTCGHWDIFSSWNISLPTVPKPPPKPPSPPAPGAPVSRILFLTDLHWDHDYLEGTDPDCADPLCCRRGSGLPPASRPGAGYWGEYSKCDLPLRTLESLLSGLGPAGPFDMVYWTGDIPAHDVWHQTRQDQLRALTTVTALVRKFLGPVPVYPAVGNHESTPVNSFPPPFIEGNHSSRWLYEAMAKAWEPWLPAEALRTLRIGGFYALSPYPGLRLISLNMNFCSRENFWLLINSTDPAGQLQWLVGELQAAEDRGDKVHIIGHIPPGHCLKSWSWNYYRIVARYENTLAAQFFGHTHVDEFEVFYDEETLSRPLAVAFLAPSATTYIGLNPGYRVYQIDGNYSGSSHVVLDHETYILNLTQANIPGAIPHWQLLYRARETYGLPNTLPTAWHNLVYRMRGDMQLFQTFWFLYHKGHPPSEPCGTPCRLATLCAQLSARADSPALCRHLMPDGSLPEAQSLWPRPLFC
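Fluorogenic HMU-PC substrate (9 uM final) is turned over by placental ASM in 60 min at 37 C after a 10 min compound preincubation. Reaction ended by alkaline stop (pH 10), with fluorescence read at 386/447 nm.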
KB-3-1 tox: KB-3-1 parental cell cytotoxicity; KB-3-1 viability, CellTiter-Glo ATP luminescence, 72 h; Potency, µM (titrated, usually from 46.1 µM), actives largely listed as cytotoxic; 400,000 compounds, 1.4% hits; AID 1347075; further: potency means the concentration at half of the fitted maximal effect; on the % scale 0 is the no-effect control and ±100 the full control effect; nearly all actives have a fitted effect of over 60% in size
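Here the drug-naive KB-3-1 line serves as comparator for MDR sub-line selectivity; cells received compound titrations, 72 h at 37 °C, then CellTiter-Glo readout.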
KB-V1 cytotox: KB-V1 MDR subline cytotoxicity | AID 1347076 | 400,000 compounds, 3.4% hits | KB-V1 MDR cells viability, CellTiter-Glo, 72 h | Potency, µM (highest dose often 46.1 µM), hits mostly cytotoxic; further: potency means the concentration at half of the fitted maximal effect; on the % scale 0 is the no-effect control and ±100 the full control effect; nearly all actives have a fitted effect of over 60% in size
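In this primary screen, KB-V1 cells overexpressing P-gp are incubated with library compounds (lowest to highest concentration) for 72 h at 37 degrees C before a luminescent ATP viability read.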
MCF10A rereplic: induces DNA re-replication in MCF 10a normal breast cells; AID 624296; MCF 10A DNA re-replication, Hoechst nuclear intensity, 48 h; Potency, µM (top dose mostly 46.1 µM), inactives show at the highest dose activity, positive = re-replication, hits mostly activators; 350,000 compounds, 2.9% hits; further: potency means the concentration at half of the fitted maximal effect; % of control where 0% means no effect; nearly all actives have a fitted effect of over 50% in size
SW480 rerep: induces DNA re-replication in SW480 colon adenocarcinoma cells. SW480 DNA re-replication, Hoechst DNA content imaging, 48 h. Potency, µM (top dose mostly 46.1 µM), for the others: at the highest dose re-replication activation, usual class: activators. 340,000 compounds, 1.8% hits; further: potency means the concentration at half of the fitted maximal effect; % of control where 0% means no effect; nearly all actives have a fitted effect of over 55% in size
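Cells (250 per well) received 23 nL compound or DMSO by pin tool and were kept 48 hr at 37 C, 5% CO2. Nuclei were then stained with Hoechst for 40 min and scanned for DNA content.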
Giardia kill: kills Giardia lamblia. AID 540267. Giardia lamblia trophozoite viability. 340,000 compounds, 0.15% hits. activity change, % at 7.66 µM, hits read low; in the data active means activity change below about -80%; inconclusive means between about -30% and that limit;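 further: parasites exposed to compound for two days anaerobically before the ATP read; on the % scale 0 is the no-effect control and ±100 the full control effect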
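Luminescent ATP signal served as the viability read-out, measured 15-30 min after adding ATP detection reagent to trophozoites that had been incubated with compounds for 48 hrs at 37 deg C anaerobically at 100 cells/well.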
* hit, by the source's call; i = inactive; ? = inconclusive; nt = no result shown; [ ] = remark or other dose. Unless noted, the call rests on the fitted dose curve; in most records, active means well fitted curve in the direction sought with a large enough effect; inconclusive means small, poorly fitted or top-dose-only effect, or another doubt; inactive means no such curve, though single readings can be large; an effect the other way counts as inactive or inconclusive.

SMILES	ASM inhibitor	KB-3-1 tox	KB-V1 cytotox	MCF10A rereplic	SW480 rerep	Giardia kill
CN(c1ccc(F)cc1)S(=O)(=O)c1ccc(Cl)c(C(=O)NCC2(N3CCOCC3)CCCCC2)c1	-1.2%	i	18.4µM*	8.6%	-6.8%	25.0
Clc1cccc(Cl)c1Cn1cnc2c(N3CCCCCC3)ncnc21	-7.9%	i	8.2µM*	-3.9%	?	18.4
COc1ccccc1NS(=O)(=O)c1cc(NC(=O)CNC(=O)c2cc(C)cc(C)c2)ccc1C	-3.7%	i	18.4µM*	6.3%	?	1.0
CCCCS(=O)(=O)/C=C\C1C2C=CC(C2)C1S(=O)(=O)CCCC (configuration not stated)	4.3%	i	i	11.3%	6.1%	0.7
CCOc1ccc(C(=O)NCc2ccccc2)cc1Br	-2.7%	i	18.4µM*	2.2%	69.8%	7.4
Cc1ccc2[nH]c3c(c2c1)CCCC3NC(=O)CCl (configuration not stated)	-2.1%	i	?	20.6µM*	8.2µM*	1.3
Clc1ccc(/C=C/c2ccc3ccccc3n2)cc1Cl	nt	?	i	nt	nt	nt
c1ccc(-c2ccc(-c3nc(-c4ccccn4)no3)cc2)cc1	6.4%	13µM*	8.2µM*	-1.4%	1.0%	?
O=C(/C=C/c1ccc(Cl)cc1)N1CCN(c2ccc([N+](=O)[O-])c(N3CCOCC3)c2)CC1	-16.1%	?	2.31µM*	2.2%	-54.1%	15.1
COc1ccc(CC(=O)Nc2ccccc2C(=O)N2CCOCC2)cc1OC	2.1%	i	i	-10.6%	0.581µM*	-9.8
Cc1ccc(-n2[nH]c(C)c(/C=N/Nc3ccc([N+](=O)[O-])cc3[N+](=O)[O-])c2=O)cc1C	-1.7%	?	13µM*	14.6µM*	1.6%	-1.6
O=C(Nc1ccncc1)c1ccc(Cl)c(S(=O)(=O)N2CCCCC2)c1	0.9%	?	?	13µM*	-19.5%	-2.9
CC(=O)Nc1ccc(NC(=O)C2CCC(N3C(=O)C4C5C=CC(C6CC56)C4C3=O)CC2)cc1 (configuration not stated)	-2.3%	i	i	23.1µM*	2.3%	-19.2
Cn1c(=O)c2c(nc(NCCc3ccccc3)n2Cc2ccc(F)cc2)n(C)c1=O	-11.4%	?	4.11µM*	25.8%	6.6%	-9.6
COc1cccc(NC(=O)Cn2c(=O)n(-c3ccccc3)c(=O)c3oc4ccccc4c32)c1	-7.3%	?	20.6µM*	15.9%	0.4%	3.2
COc1ccc(-c2nc3ccccc3o2)cc1NC(=O)c1ccc(OCC(C)C)cc1	nt	i	i	nt	nt	nt
NNC(=O)Cn1c(-c2nonc2N)nc2ccccc21	2.2%	i	i	2.2%	-1.0%	4.6
CN(C)/C=N/c1c(C#N)cnn1-c1ccc(C(F)(F)F)cn1	1.3%	i	i	14.6µM*	18.2%	2.9
CCOc1ccc(OCC)c(Nc2nc3ccc(C(=O)c4ccccc4)cc3n3cnnc23)c1	nt	i	i	nt	nt	nt
Cc1ccc(CNC(=O)C(CC(C)C)NS(=O)(=O)c2ccc3c(c2)oc(=O)n3C)cc1 (configuration not stated)	nt	i	i	nt	nt	nt
c1ccc(-n2cnnc2SCc2nc3ccccc3s2)cc1	2.6%	i	20.6µM*	?	14.9%	-2.8
O=c1c(Cl)c(NCc2ccccc2Cl)cnn1C12CC3CC(CC(C3)C1)C2	-2.4%	?	18.4µM*	?	?	6.5
COc1cccc(CNCc2ccc(OC)cc2OC)c1	-1.6%	i	i	7.7%	0.0%	0.9
CCOc1ccc(CN2C(=O)c3ccccc3Sc3ccc(C(=O)N4CCN(C)CC4)cc32)cc1	nt	i	i	nt	nt	nt
CCOc1ccc(S(=O)(=O)Nc2cc(SCC(=O)O)c(O)c3ccccc23)cc1	-24.4%	?	?	?	18.3%	-14.2
SMILES	ASM inhibitor	KB-3-1 tox	KB-V1 cytotox	MCF10A rereplic	SW480 rerep	Giardia kill
COc1cc(/C=N/NC(=O)CCn2c3ccccc3c3ccccc32)cc(OC)c1OC	-15.8%	i	4.61µM*	0.6%	4.8%	2.0
CC(C)CN(CCCNC(=O)c1cc(-c2cccs2)nc2ccccc12)CC(C)C	nt	i	i	nt	nt	nt
Cn1c(=O)c2[nH]c(Br)nc2n(C)c1=O	nt	nt	nt	-3.0%	0.4%	nt
Cn1nc(-c2ccc(Cl)cc2)c2cc(C(=O)NCCCN3CCCC3)sc21	-20.4%	?	i	23.1µM*	?	-17.4
CN(C)c1nc(N)nc(CSc2ncc(Cl)cc2Cl)n1	-0.2%	i	14.6µM*	?	4.3%	-2.7
Cc1nnc(N2CCCC(C(=O)Nc3cccc(C(F)(F)F)c3)C2)c2nn(-c3ccccc3)c(C)c12 (configuration not stated)	nt	i	i	nt	nt	nt
COc1ccc(OCC(=O)N2CCN(C(=O)c3cccc(OC)c3)CC2)cc1	nt	i	?	nt	nt	nt
CC(=O)N(C(C)=O)c1c(C#N)c(C)n(-c2ccccc2)c1C(=O)c1ccccc1	1.0%	i	?	6.51µM*	?	9.1
O=C(Nc1nc2c(s1)CCCC2)c1cc(-c2ccccc2)nc2ccccc12	-3.6%	i	13µM*	7.9%	nt	1.2
CC(C)n1nnc(-c2ccc(OCc3ccccc3F)cc2)n1	8.1%	i	i	-2.5%	14.6µM*	13.3
CCN(CC)S(=O)(=O)c1ccc(N2CCCC2)c(NC(=O)C2CCCCC2)c1	-0.1%	i	i	-2.4%	-1.1%	-0.9
COc1cc2ccnc(Cc3cccc(OC)c3OC)c2cc1OC	3.6%	7.31µM*	2.06µM*	?	4.2%	-9.1
COc1ccc2oc(C(=O)C3CC3)c(N)c2c1	84.9%	i	i	-2.9%	-5.0%	6.1
O=C(CSc1nc2ccccc2[nH]1)N1CCOCC1	nt	i	?	nt	nt	nt
COc1ccc(-c2cc3nc(C)c(CCC(=O)N4CCN(c5cc(C)ccc5C)CC4)c(C)n3n2)c(OC)c1	nt	i	i	nt	nt	nt
CCOC(=O)C1(CCc2ccccc2)CCN(C(=O)c2occc2C)CC1	-0.6%	i	?	-11.6%	1.64µM*	-12.9
COC(=O)C1(c2ccccc2)NC(c2cccs2)C2C(=O)N(c3ccccc3)C(=O)C21 (configuration not stated)	-1.7%	?	23.1µM*	18.5%	50.5%	6.3
COc1ccc2oc(C(=O)c3ccccc3)c(N)c2c1	4.7%	i	i	14.6µM*	?	-0.1
O=C(/C=C/c1ccc(O)c(O)c1)c1ccccc1O	-11.7%	?	?	?	-3.4%	9.7
Cc1nn(-c2ccccc2)c(C)c1C(=O)Nc1nnc(-c2ccco2)o1	5.5%	?	5.8µM*	9.6%	?	-8.2
CCCC(=O)N1CCN(c2ccc(NC(=O)c3ccc(N4CCCC4)c([N+](=O)[O-])c3)cc2Cl)CC1	-12.7%	i	?	20.3%	?	2.7

Screening data: PubChem BioAssay, National Center for Advancing Translational Sciences (NCATS)
